# Reference: PubChem BioAssay
# Inconclusive results are not listed. The source made the active and inactive calls. Cut-off read from the data, not from the text of the source, unless noted: active = inhibition above about 30%; inactive = the rest.
# Columns and labels:
# [1] = SK-BR-3 cell growth inhibitors, pilot screen, 24 h, human (AID 572;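 active = viability at or below 10% of carrier control in both of two separate runs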;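 note: compound exposure lasted between 18 and 24 h rather than exactly 24 h; 100% = carrier-treated control wells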); settings: SK-BR-3 viability, CellTiter-Glo luminescence, at 10 µM, stronger effect = lower value
# [2] = HUVEC growth inhibition – cell-based, human, primary screen (AID 575;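 active = viability at or below 30% in both replicate assays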;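 note: 100% = median of untreated cell wells with 0.1% DMSO on each plate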); settings: HUVEC proliferation, CellTiter-Glo luminescence, 72 h; at 10 µM; stronger effect = lower value
# [3] = reversal of MRP1-mediated doxorubicin resistance, pilot screen, H69AR cells, doxorubicin co-treatment (AID 601;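 active = viability loss from added drug above about 55%, and viability with drug at most 40%, in both replicates, limit read from the data, passing the limit was not always enough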); settings: CellTiter-Glo, 72 h, at 10 µM; for differential viability (reversal): stronger effect = higher value
# [4] = 384-well plate pilot, post-Golgi transport modulator project, inhibition of yeast transport mutant growth (AID 636; in the data active = inhibition above about 31%); settings: absorbance 615 nm, about 18 h, stronger effect = higher value
# [5] = growth suppression of yeast trafficking mutant, preliminary HTS, modulators of trafficking downstream of Golgi apparatus project, 1536-format plate, OD 615 nm (AID 637); settings: yeast transport mutant growth, absorbance 615 nm, 18 h; stronger effect = higher value
# [6] = growth inhibitors of H69AR lung tumor, primary screen, human, duplicate replicates (AID 580;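 active = viability at or under a set limit in both replicates, limit being median viability minus 3 SD, cut at about 48% in these data, passing the limit was not always enough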;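 note: 100% = mean luminescence of untreated wells and 0% = no signal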); settings: H69AR lung tumor cells viability, ATP luminescence, 72 h; at 10 µM; stronger effect = lower value
# [7] = OD615 S. cerevisiae growth inhibition, permissive medium, pilot counter-assay, permissive growth control for S. cerevisiae lifespan shortening project (AID 705;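 active = growth inhibition above 25% in both replicates, a cutoff set 3 SD above the mean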); settings: OD615, 24 h, at 10 µM, stronger effect = higher value
# [8] = Restrictive medium S. cerevisiae growth inhibition, OD615, pilot screen of yeast lifespan reduction project, restrictive growth control (AID 706;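 active = growth inhibition above a set limit, 3 SD over mean compound inhibition, in both replicates, cut at about 43% in these data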;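 note: modified DeaD lifespan yeast strain shifted to restrictive glucose medium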); settings: OD615, 48 h, at 10 µM, stronger effect = higher value
# [9] = viability gain of MRP-1-high H69AR cells under doxorubicin, pilot screen, MRP-1 activator project, CellTiter-Glo, duplicate (AID 807;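 active = viability increase at or above a cutoff of the median across tested compounds plus 3 SD, cut at about 8.5% in these data, passing the limit was not always enough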;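 note: compound pretreatment 18-22 h then 72 h combined with doxorubicin; 0% = doxorubicin alone and 100% = vehicle without doxorubicin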); settings: H69AR viability with doxorubicin, CellTiter-Glo luminescence; at 10 µM; stronger effect = higher value
# [10] = growth suppression of beta-catenin knockout HCT116, pilot screen, human colon tumor cells (AID 823;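 active = cell viability at or below a set limit in both duplicate runs, the limit being the all-compound median minus 4 SD, cut at about 23% in these data, passing the limit was not always enough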;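 note: 0% = wells killed by 20 µM Hyamine and 100% = untreated DMSO cell wells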); settings: CellTiter-Glo, 60 h, at 10 µM, stronger effect = lower value
# [11] = growth suppression of PTEN-deleted HCT116, pilot screen, cell-based, HCT116 clonal line, CellTiter-Glo (AID 824;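 active = viability at or below 27.92% in each of two runs, the all-compound median minus 4 SD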;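 note: 0% = 20 µM Hyamine control and 100% = vehicle cell control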); settings: 60 h, at 10 µM, stronger effect = lower value
# [12] = inhibitors of the yeast RAM network, pilot screen, dse1pr::URA3 reporter, 5-FOA selection (AID 869;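 active = inhibition over a set limit, the all-compound mean plus 3 SD, in both replicate runs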;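 note: 0% = DMSO wells with no growth and 100% = 10 µM 1-NA-PP1 with full growth; RAM network block rescues cells from 5-FOA so hits raise OD615 growth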); settings: S. cerevisiae dse1pr::URA3 5-FOA growth, OD615, 2 d; at 10 µM; stronger effect = higher value; strain carries analog-sensitive mutant Cbk1 kinase
# [13] = H69AR cells + 2 uM doxorubicin, measured here: viability with 2 uM doxorubicin, stronger effect = lower value
# [14] = H69AR cells, compound alone cytotoxicity
SMILES,viability [1],viability [2],differential viability (reversal) ([3]; H69AR cells + 2 uM doxorubicin),"viability [3, 13] [%]","viability [3, 14] [%]",inhibition [4],inhibition [5],viability [6],growth inhibition [7],growth inhibition [8],viability increase [9],viability [10],viability [11],inhibition [12]
COc1ccc(-c2ccc(-c3noc(-c4cccs4)n3)c(OC)n2)cc1,77% (inactive),98.8% (inactive),-5.54% (inactive),70.1,64.6,-7.43% (inactive),-8.73% (inactive),–,–,–,–,–,–,–
COc1cccc(-c2cc(C(=O)Nc3cc(C)n(Cc4ccc(Cl)cc4)n3)no2)c1,57.5% (inactive),–,-6.4% (inactive),58.5,52.1,-6.35% (inactive),-7% (inactive),–,–,–,–,–,–,–
CCC(=O)Oc1ccc(C(CC)C(CC)c2ccc(OC(=O)CC)cc2)cc1 (centres undefined),112% (inactive),–,-16.4% (inactive),102,85.8,-5.32% (inactive),-1.33% (inactive),85.8% (inactive),–,–,–,–,–,–
CCc1oc2ccccc2c1C(=O)c1cc(Br)c(O)c(Br)c1,95% (inactive),–,-23.2% (inactive),102,79,-0.52% (inactive),54.7% (active),79% (inactive),–,–,–,–,–,–
O=C(CNCCC1=CCCCC1)Nc1ccccc1N1CCCCC1,102% (inactive),–,-5.31% (inactive),66.9,61.6,-1.08% (inactive),6.51% (inactive),–,–,–,–,–,–,–
COc1ccc(Cl)cc1C(=O)NCCc1ccc(S(=O)(=O)NC(=O)NC2CCCCC2)cc1,116% (inactive),–,-9.18% (inactive),103,93.5,0.26% (inactive),-1.33% (inactive),93.5% (inactive),–,–,–,–,–,–
O=C(O)c1cc(O)c2c(c1)C(=O)c1cccc(O)c1C2=O,87% (inactive),–,-14.5% (inactive),91.4,76.9,-4.42% (inactive),1.83% (inactive),76.9% (inactive),–,–,–,–,–,–
CCCCC[C@H](O)/C=C/[C@H]1C=CC(=O)[C@@H]1C/C=C\CCCC(=O)O,111% (inactive),–,9.76% (inactive),57.6,67.4,-2.99% (inactive),-0.5% (inactive),67.4% (inactive),–,–,–,–,–,–
CCC(=O)Oc1ccc(/C(CC)=C(\CC)c2ccc(OC(=O)CC)cc2)cc1,131% (inactive),–,-40.5% (inactive),49.2,8.75,-0.39% (inactive),-4.67% (inactive),–,–,–,–,–,–,–
CC(=O)Nc1ccccc1OCC(=O)c1cc(C)n(Cc2cccs2)c1C,92% (inactive),–,-4.4% (inactive),90.2,85.8,-3.01% (inactive),-3.45% (inactive),85.8% (inactive),–,–,–,–,–,–
C(=C\c1ccccc1)/CSc1nnc(-c2ccccn2)n1Cc1ccco1,84% (inactive),–,-46.8% (inactive),68.2,21.4,-6.53% (inactive),-0.16% (inactive),21.4% (active),–,–,–,–,–,–
COC(=O)c1ccccc1NC(=O)Cn1c(-c2nonc2N)nc2ccccc21,70.5% (inactive),–,-10.4% (inactive),26.1,15.7,1.07% (inactive),-4.84% (inactive),15.7% (active),–,–,–,–,–,–
CCc1nnc(NC(=O)c2ccc(S(=O)(=O)N(CC(C)C)CC(C)C)cc2)o1,77% (inactive),–,-28.4% (inactive),61.4,32.9,3.9% (inactive),0.66% (inactive),32.9% (active),–,–,–,–,–,–
O=C(CCCN1CCC(O)(c2ccc(Cl)cc2)CC1)c1ccc(F)cc1,79% (inactive),–,3.11% (inactive),80.9,84,2.34% (inactive),-3.17% (inactive),84% (inactive),–,–,–,–,–,–
O=S(=O)(c1cccc2cnccc12)N1CCCNCC1,140% (inactive),–,1.83% (inactive),95.5,97.4,-2.08% (inactive),4.5% (inactive),97.4% (inactive),–,–,–,–,–,–
COC(=O)c1ccccc1NC(=O)c1ccc(-c2ccccc2F)o1,89% (inactive),–,7.71% (inactive),53.2,60.9,-8.36% (inactive),-2.74% (inactive),–,–,–,–,–,–,–
CC(=O)C(Sc1ncnc2c1nnn2-c1ccc(F)cc1)C(=O)N(C)C (centres undefined),136% (inactive),–,-12.3% (inactive),61,48.7,-3.12% (inactive),4.1% (inactive),–,–,–,–,–,–,–
Cc1ccc(-c2cc(C(F)F)nc(NCC3CCCO3)n2)cc1 (centres undefined),86% (inactive),–,6.21% (inactive),94.2,100,1.56% (inactive),-5.25% (inactive),100% (inactive),-12.2% (inactive),-9% (inactive),2.09% (inactive),66.4% (inactive),71.6% (inactive),1.38% (inactive)
COc1ccc(Br)cc1-c1noc(-c2ccccc2)n1,99% (inactive),–,-0.585% (inactive),79.1,78.5,-3.87% (inactive),-4.36% (inactive),78.5% (inactive),–,–,–,–,–,–
